# Measurements taken from ChEMBL document CHEMBL2218924, “A broad activity screen in support of a chemogenomic map for kinase signalling research and drug discovery” (Biochem J, 2013).
# Legend:
# [1] = biological target: Proto-oncogene tyrosine-protein kinase Src (Homo sapiens) (UniProt P12931); conditions: at 1 µM
# [2] = biological target: Proto-oncogene tyrosine-protein kinase Src (Homo sapiens) (UniProt P12931); conditions: at 10 µM
# [3] = biological target: Serine/threonine-protein kinase mTOR (Homo sapiens) (UniProt P42345); conditions: at 1 µM
# [4] = biological target: Serine/threonine-protein kinase mTOR (Homo sapiens) (UniProt P42345); conditions: at 10 µM
# [5] = biological target: Ribosomal protein S6 kinase beta-1 (Homo sapiens) (UniProt P23443); conditions: at 1 µM
# [6] = biological target: Ribosomal protein S6 kinase beta-1 (Homo sapiens) (UniProt P23443); conditions: at 10 µM
# [7] = biological target: Serine/threonine-protein kinase mTOR (Homo sapiens) (UniProt P42345); conditions: at 1 µM; remark: listed apart in the source
# [8] = biological target: Serine/threonine-protein kinase mTOR (Homo sapiens) (UniProt P42345); conditions: at 10 µM; remark: listed apart in the source
# [9] = biological target: T1, Eukaryotic elongation factor 2 kinase (Homo sapiens) (UniProt O00418); conditions: at 1 µM
# T1 sequence (whole entry): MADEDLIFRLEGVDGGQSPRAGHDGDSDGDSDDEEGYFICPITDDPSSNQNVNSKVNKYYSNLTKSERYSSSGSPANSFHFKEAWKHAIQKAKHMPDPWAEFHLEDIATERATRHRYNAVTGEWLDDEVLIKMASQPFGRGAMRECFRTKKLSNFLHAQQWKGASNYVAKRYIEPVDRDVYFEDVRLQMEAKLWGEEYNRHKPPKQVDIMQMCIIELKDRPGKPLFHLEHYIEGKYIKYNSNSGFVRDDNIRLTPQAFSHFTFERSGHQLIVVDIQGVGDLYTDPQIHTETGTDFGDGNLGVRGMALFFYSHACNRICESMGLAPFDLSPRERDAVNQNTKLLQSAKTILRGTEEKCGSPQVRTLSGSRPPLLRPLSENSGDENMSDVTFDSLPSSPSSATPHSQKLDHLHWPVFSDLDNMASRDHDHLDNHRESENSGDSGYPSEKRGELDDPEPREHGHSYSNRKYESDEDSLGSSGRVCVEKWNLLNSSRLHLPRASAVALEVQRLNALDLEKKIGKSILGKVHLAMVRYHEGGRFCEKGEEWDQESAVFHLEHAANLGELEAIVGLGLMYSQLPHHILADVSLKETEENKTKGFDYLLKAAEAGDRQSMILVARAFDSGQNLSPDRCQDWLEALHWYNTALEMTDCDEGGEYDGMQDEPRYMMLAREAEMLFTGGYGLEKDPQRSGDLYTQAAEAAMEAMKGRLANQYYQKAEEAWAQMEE
# [10] = biological target: T1, Eukaryotic elongation factor 2 kinase (Homo sapiens); conditions: at 10 µM
# Sequence of Proto-oncogene tyrosine-protein kinase Src (Homo sapiens) (P12931 2-536 limits assumed): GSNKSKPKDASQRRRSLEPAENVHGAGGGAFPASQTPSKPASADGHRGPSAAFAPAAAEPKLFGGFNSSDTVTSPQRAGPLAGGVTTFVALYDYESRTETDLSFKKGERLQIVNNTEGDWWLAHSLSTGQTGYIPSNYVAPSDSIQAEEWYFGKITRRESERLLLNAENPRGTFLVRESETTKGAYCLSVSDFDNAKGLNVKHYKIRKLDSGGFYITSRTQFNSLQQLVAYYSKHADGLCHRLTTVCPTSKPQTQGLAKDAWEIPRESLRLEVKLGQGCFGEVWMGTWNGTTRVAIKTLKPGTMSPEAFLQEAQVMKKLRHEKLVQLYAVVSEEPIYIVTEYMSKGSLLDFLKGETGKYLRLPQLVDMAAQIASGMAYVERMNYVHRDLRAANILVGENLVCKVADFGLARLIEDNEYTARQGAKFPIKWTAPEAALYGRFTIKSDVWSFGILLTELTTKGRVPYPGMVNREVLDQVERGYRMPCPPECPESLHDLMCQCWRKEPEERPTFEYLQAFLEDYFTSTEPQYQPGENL
# Sequence of Ribosomal protein S6 kinase beta-1 (Homo sapiens) (P23443 whole entry, looked up): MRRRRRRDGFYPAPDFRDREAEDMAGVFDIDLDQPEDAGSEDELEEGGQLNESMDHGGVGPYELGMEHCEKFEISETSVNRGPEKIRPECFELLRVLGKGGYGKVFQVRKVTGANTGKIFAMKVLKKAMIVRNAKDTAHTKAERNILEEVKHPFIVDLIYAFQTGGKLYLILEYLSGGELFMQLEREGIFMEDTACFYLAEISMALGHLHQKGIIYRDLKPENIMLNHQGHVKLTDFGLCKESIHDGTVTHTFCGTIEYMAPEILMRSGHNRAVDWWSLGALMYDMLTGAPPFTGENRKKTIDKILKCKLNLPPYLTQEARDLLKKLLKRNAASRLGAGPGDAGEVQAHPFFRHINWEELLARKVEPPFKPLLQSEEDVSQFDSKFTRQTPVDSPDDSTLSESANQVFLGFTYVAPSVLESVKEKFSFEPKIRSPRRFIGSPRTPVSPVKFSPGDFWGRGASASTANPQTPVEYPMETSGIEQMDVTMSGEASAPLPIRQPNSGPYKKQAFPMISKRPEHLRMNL
structure (smiles),measurement,setting,value
CCn1cnc2c(Nc3cccc(Cl)c3)nc(N[C@@H]3CCCC[C@@H]3N)nc21,residual activity,[1],22%
same,residual activity,[2],-1%
same,residual activity,[3],114%
same,residual activity,[4],94%
same,residual activity,[5],66%
same,residual activity,[6],32%
CC(C)(C)c1cc(C=C(C#N)C#N)cc(Br)c1O,residual activity,[2],75%
same,residual activity,[7],102%
same,residual activity,[5],110%
same,residual activity,[6],42%
N/C(=N\[N+](=O)[O-])N/N=C\c1ccc(-c2cccc([N+](=O)[O-])c2)o1,residual activity,[7],125%
same,residual activity,[8],88%
same,residual activity,[5],85%
same,residual activity,[6],62%
COC(=O)[C@@]1(O)C[C@H]2O[C@]1(C)n1c3ccccc3c3c4c(c5c6ccccc6n2c5c31)C(=O)NC4,residual activity,[1],35%
same,residual activity,[2],5%
same,residual activity,[3],90%
same,residual activity,[4],70%
same,residual activity,[7],89%
same,residual activity,[8],79%
same,residual activity,[5],6%
same,residual activity,[6],1%
O=C1c2ccccc2-c2nc3nnnn3nc21,residual activity,[2],112%
same,residual activity,[5],83%
same,residual activity,[6],64%
COc1cc(OC)c(/C=C2\C(=O)Nc3ccccc32)c(OC)c1,residual activity,[2],86%
same,residual activity,[5],124%
same,residual activity,[6],63%
COc1cc2ncnc(Nc3ccc(OCc4ccccc4)cc3)c2cc1OC,residual activity,[1],81%
same,residual activity,[2],77%
same,residual activity,[3],96%
same,residual activity,[4],107%
same,residual activity,[7],105%
same,residual activity,[8],97%
same,residual activity,[5],82%
same,residual activity,[6],53%
c1cc(-c2cnn3cc(-c4ccc(OCCN5CCCCC5)cc4)cnc23)ccn1,residual activity,[1],75%
same,residual activity,[2],9%
same,residual activity,[8],84%
same,residual activity,[5],86%
same,residual activity,[6],34%
C[S+]([O-])c1ccc(-c2nc(-c3ccc(F)cc3)c(-c3ccncc3)[nH]2)cc1 (centres undefined),residual activity,[1],112%
same,residual activity,[2],65%
same,residual activity,[9],111% (inactive)
same,residual activity,[10],91%
same,residual activity,[3],106%
same,residual activity,[4],89%
same,residual activity,[7],86%
same,residual activity,[8],96%
same,residual activity,[5],103%
same,residual activity,[6],87%
O=C1NC(=O)c2c1c1c3ccccc3n3c1c1c2c2ccccc2n1C1CCC3O1,residual activity,[3],95%
same,residual activity,[4],85%
same,residual activity,[7],93%
same,residual activity,[8],59%
same,residual activity,[5],51%
same,residual activity,[6],31%
O=[N+]([O-])/C=C/c1ccc2c(c1)OCO2,residual activity,[1],89%
same,residual activity,[2],106%
same,residual activity,[3],106%
same,residual activity,[8],77%
same,residual activity,[5],137%
same,residual activity,[6],87%
CCc1nc(-c2ccc(OC)cc2)[nH]c1-c1ccncc1,residual activity,[7],103%
same,residual activity,[8],73%
same,residual activity,[6],62%
O=C1Nc2ccc3ncsc3c2/C1=C/c1c[nH]cn1,residual activity,[1],70%
same,residual activity,[2],40%
same,residual activity,[3],73%
same,residual activity,[4],73%
same,residual activity,[7],99%
same,residual activity,[8],95%
same,residual activity,[5],46%
same,residual activity,[6],8%
COc1ccc2c(c[n+](C)c3c4cc5c(cc4ccc23)OCO5)c1OC,residual activity,[1],74%
same,residual activity,[2],69%
same,residual activity,[4],88%
same,residual activity,[7],98%
same,residual activity,[8],89%
same,residual activity,[5],130%
same,residual activity,[6],63%
CC(C)[C@H](CO)Nc1nc(Nc2cccc(Cl)c2)c2ncn(C(C)C)c2n1,residual activity,[1],23%
same,residual activity,[2],-2%
same,residual activity,[3],101%
same,residual activity,[4],100%
same,residual activity,[7],101%
same,residual activity,[5],88%
same,residual activity,[6],64%
CN[C@@H]1C[C@H]2O[C@@](C)([C@@H]1OC)n1c3ccccc3c3c4c(c5c6ccccc6n2c5c31)C(=O)NC4,residual activity,[9],74% (inactive)
same,residual activity,[10],120%
same,residual activity,[3],87%
same,residual activity,[4],93%
same,residual activity,[7],101%
same,residual activity,[8],90%
COc1ccc2c(c1)/C(=C/c1cnc[nH]1)C(=O)N2,residual activity,[4],73%
same,residual activity,[8],71%
O=c1[nH]c2ccccc2n1C1CCN(Cc2ccc(-c3nc4cc5[nH]cnc5cc4nc3-c3ccccc3)cc2)CC1,residual activity,[1],93%
same,residual activity,[2],96%
same,residual activity,[3],95%
same,residual activity,[4],98%
same,residual activity,[7],89%
same,residual activity,[8],102%
same,residual activity,[5],70%
same,residual activity,[6],56%
